“And” between values parts separate entries of the source, which are not always exact repeats. Equal entries are not always repeated.
Key:
[1] = molecular target: Serine/threonine-protein kinase pim-2 (Homo sapiens) (UniProt Q9P1W9); details: at 1 µM;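 also: each value is a mean of the inhibition measurements against the kinase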
[2] = molecular target: Serine/threonine-protein kinase pim-3 (Homo sapiens) (UniProt Q86V86); details: at 0.1 µM
[3] = molecular target: Serine/threonine-protein kinase pim-3 (Homo sapiens) (UniProt Q86V86); details: at 1 µM
[4] = molecular target: T1, MAP kinase-activated protein kinase 5 (Homo sapiens) (UniProt Q8IW41); details: at 0.1 µM
T1 sequence (whole entry): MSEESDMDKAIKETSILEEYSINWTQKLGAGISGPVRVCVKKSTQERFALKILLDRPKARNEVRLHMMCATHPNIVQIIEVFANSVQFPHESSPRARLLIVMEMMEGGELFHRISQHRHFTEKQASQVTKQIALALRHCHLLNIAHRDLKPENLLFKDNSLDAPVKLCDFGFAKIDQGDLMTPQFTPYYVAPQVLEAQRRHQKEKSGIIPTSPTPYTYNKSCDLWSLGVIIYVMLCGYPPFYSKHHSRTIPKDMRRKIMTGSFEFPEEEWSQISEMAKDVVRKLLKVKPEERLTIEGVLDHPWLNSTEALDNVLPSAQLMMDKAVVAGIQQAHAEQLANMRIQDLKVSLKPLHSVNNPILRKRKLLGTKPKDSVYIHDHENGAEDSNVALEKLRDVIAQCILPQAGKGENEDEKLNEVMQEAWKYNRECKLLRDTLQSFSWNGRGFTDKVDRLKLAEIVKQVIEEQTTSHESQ

[5] = molecular target: T1, MAP kinase-activated protein kinase 5 (Homo sapiens); details: at 1 µM
[6] = molecular target: Serine/threonine-protein kinase SIK1 (Homo sapiens) (UniProt P57059); details: at 0.1 µM
[7] = molecular target: Serine/threonine-protein kinase SIK1 (Homo sapiens) (UniProt P57059); details: at 1 µM
[8] = molecular target: Serine/threonine-protein kinase SIK2 (Homo sapiens) (UniProt Q9H0K1); details: at 0.1 µM
[9] = molecular target: Serine/threonine-protein kinase SIK2 (Homo sapiens) (UniProt Q9H0K1); details: at 1 µM
[10] = molecular target: T2, Serine/threonine-protein kinase TBK1 (Homo sapiens) (UniProt Q9UHD2); details: at 0.1 µM
T2 sequence (whole entry): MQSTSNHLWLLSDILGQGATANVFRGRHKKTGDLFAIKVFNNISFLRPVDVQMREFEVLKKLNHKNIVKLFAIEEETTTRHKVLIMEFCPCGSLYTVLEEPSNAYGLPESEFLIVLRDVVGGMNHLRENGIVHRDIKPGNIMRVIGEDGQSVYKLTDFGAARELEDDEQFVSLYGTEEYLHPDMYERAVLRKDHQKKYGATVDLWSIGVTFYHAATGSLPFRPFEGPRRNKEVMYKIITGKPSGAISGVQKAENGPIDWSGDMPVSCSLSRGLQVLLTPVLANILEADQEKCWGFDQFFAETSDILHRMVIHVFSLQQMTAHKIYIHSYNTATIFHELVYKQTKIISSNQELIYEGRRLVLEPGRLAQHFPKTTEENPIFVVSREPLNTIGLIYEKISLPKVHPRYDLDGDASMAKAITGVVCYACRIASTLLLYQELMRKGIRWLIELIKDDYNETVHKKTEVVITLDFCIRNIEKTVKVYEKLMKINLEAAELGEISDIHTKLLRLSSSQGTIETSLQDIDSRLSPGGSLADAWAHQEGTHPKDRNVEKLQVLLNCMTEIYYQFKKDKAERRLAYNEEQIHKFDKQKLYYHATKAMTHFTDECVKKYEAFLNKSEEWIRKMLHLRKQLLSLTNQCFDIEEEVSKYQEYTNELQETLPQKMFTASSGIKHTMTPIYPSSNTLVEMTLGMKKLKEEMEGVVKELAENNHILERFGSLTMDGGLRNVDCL

[11] = molecular target: T2, Serine/threonine-protein kinase TBK1 (Homo sapiens); details: at 1 µM
[12] = molecular target: T3, Testis-specific serine/threonine-protein kinase 1 (Homo sapiens) (UniProt Q9BXA7); details: at 0.1 µM
T3 sequence (whole entry): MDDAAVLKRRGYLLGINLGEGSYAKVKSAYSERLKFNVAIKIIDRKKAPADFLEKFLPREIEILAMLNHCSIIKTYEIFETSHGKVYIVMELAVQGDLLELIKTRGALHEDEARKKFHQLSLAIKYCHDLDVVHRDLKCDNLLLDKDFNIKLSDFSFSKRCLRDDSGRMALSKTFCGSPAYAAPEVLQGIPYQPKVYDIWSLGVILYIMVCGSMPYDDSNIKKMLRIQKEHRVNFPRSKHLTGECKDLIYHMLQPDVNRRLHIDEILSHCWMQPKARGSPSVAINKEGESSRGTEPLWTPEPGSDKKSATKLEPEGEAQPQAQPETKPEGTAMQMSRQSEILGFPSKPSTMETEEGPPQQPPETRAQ

[13] = molecular target: T3, Testis-specific serine/threonine-protein kinase 1 (Homo sapiens); details: at 1 µM
[14] = molecular target: T4, Testis-specific serine/threonine-protein kinase 2 (Homo sapiens) (UniProt Q96PF2); details: at 0.1 µM
T4 sequence (whole entry): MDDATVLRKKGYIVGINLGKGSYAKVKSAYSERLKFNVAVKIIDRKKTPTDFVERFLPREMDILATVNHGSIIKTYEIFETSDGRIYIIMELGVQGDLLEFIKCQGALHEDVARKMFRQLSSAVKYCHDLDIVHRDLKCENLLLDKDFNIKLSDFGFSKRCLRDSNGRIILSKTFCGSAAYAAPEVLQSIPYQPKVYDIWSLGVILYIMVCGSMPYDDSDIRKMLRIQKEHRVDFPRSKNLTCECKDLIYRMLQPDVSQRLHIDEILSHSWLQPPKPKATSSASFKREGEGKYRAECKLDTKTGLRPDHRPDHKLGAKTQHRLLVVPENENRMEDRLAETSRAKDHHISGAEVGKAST

[15] = molecular target: T4, Testis-specific serine/threonine-protein kinase 2 (Homo sapiens); details: at 1 µM
[16] = molecular target: Casein kinase I isoform alpha (Homo sapiens) (UniProt P48729); details: at 0.1 µM
[17] = molecular target: Casein kinase I isoform alpha (Homo sapiens) (UniProt P48729); details: at 1 µM
[18] = molecular target: Casein kinase I isoform gamma-1 (Homo sapiens) (UniProt Q9HCP0); details: at 0.1 µM
[19] = molecular target: Casein kinase I isoform gamma-1 (Homo sapiens) (UniProt Q9HCP0); details: at 1 µM
[20] = molecular target: Casein kinase I isoform gamma-2 (Homo sapiens) (UniProt P78368); details: at 0.1 µM;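 also: values are mean inhibition figures reported as part of the GSK PKIS dataset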
Chain of Casein kinase I isoform gamma-2 (Homo sapiens) (P78368 whole entry, looked up, canonical isoform): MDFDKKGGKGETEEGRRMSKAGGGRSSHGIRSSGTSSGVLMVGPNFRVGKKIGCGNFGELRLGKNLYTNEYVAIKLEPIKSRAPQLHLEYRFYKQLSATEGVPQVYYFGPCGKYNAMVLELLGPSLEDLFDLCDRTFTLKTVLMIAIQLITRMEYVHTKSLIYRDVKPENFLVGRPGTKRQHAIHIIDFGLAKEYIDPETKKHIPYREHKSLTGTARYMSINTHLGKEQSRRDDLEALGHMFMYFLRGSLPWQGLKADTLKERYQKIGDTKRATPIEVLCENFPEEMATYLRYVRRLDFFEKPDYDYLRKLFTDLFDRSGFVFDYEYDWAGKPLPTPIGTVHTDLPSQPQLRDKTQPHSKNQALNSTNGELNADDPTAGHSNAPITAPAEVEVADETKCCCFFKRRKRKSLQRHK

Chain of Serine/threonine-protein kinase SIK1 (Homo sapiens) (P57059 whole entry): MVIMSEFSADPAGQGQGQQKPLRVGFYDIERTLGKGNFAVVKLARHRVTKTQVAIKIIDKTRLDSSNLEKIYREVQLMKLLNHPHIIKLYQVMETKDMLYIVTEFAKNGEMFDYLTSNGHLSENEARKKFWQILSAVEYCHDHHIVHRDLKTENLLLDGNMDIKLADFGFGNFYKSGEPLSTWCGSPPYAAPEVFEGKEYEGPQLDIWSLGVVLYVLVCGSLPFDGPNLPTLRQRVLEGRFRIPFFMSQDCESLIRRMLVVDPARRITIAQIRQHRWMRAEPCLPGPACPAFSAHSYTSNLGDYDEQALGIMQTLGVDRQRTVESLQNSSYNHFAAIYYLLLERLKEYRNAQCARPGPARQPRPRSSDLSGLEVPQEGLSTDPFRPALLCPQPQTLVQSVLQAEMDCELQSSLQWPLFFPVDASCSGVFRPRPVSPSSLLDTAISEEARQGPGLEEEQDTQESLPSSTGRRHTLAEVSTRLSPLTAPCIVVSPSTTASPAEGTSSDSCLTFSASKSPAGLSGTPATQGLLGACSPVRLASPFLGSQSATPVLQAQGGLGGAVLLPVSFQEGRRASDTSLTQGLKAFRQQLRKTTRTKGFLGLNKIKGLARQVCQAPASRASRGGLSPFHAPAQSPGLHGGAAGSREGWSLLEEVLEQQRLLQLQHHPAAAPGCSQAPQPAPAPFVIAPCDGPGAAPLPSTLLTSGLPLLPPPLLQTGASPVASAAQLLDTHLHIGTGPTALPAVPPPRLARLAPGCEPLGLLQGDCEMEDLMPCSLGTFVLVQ
Chain of Serine/threonine-protein kinase SIK2 (Homo sapiens) (Q9H0K1 whole entry, looked up): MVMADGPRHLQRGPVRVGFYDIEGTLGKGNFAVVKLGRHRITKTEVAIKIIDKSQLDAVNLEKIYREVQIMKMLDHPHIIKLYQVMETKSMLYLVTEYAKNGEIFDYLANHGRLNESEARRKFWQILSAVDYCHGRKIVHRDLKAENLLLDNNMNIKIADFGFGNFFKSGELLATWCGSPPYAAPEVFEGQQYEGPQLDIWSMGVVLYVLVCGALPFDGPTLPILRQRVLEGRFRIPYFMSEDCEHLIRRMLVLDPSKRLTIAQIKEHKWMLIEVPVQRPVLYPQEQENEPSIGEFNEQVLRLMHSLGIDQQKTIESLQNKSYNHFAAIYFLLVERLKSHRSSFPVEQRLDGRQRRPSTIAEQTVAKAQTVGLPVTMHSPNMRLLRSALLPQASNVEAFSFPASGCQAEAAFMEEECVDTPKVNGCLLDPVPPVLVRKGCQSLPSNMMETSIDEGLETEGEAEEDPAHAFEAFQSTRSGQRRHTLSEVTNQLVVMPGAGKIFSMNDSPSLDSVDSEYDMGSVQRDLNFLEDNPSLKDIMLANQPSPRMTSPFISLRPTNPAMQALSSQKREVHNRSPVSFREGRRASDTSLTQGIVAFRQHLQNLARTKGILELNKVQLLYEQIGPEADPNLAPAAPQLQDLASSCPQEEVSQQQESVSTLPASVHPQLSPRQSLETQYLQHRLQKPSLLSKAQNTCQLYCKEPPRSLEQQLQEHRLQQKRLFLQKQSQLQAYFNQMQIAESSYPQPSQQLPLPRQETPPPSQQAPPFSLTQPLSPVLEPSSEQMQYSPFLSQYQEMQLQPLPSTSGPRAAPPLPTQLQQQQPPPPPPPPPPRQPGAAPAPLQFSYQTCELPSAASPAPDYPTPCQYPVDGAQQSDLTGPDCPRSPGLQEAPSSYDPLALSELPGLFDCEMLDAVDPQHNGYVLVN
Chain of Casein kinase I isoform alpha (Homo sapiens) (P48729 2-337 limits assumed): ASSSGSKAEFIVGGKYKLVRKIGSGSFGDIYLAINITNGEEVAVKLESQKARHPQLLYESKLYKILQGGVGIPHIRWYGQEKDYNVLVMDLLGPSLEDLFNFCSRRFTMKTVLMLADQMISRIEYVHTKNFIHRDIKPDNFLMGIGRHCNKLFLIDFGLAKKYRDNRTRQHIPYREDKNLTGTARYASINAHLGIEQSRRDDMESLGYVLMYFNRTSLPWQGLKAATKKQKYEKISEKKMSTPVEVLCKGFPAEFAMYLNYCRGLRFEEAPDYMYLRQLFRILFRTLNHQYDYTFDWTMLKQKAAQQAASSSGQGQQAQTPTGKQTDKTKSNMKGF
Chain of Casein kinase I isoform gamma-1 (Homo sapiens) (Q9HCP0 whole entry, looked up, canonical isoform): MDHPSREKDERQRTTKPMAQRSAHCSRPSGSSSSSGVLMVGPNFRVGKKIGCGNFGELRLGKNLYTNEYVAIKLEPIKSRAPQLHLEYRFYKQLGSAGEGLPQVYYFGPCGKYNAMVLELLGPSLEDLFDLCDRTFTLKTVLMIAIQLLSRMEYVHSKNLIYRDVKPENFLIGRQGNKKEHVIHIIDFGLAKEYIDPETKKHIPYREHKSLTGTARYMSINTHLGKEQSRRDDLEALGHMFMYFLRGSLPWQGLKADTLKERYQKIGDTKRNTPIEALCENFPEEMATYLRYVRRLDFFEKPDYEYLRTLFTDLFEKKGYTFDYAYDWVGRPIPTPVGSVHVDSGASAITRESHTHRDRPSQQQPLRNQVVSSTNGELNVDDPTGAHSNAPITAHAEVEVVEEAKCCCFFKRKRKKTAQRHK
Chain of Serine/threonine-protein kinase pim-2 (Homo sapiens) (Q9P1W9 whole entry, looked up): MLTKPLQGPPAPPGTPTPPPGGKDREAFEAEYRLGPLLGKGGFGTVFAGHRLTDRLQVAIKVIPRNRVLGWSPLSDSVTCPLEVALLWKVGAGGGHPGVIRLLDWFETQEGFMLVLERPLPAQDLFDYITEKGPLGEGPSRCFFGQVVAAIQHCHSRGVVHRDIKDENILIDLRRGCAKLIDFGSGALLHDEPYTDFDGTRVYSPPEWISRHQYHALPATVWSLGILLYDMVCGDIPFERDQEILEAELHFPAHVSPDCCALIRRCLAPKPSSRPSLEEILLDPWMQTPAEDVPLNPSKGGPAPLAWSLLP

Compound | inhibition [1] | inhibition [2] | inhibition [3] | inhibition [4] | inhibition [5] | inhibition [6] | inhibition [7] | inhibition [8] | inhibition [9] | inhibition [10] | inhibition [11] | inhibition [12] | inhibition [13] | inhibition [14] | inhibition [15] | inhibition [16] | inhibition [17] | inhibition [18] | inhibition [19] | inhibition [20]
Cn1c(-c2nonc2N)nc2cnccc21 | 1.87% | -0.24% | 7.16% | 1.23% | 0.93% | 4.82% | 8.47% | 5.17% | -0.26% | 1.34% | 7.42% | 3.15% | 3.81% | 2.01% | 0.12% | 3.34% | 6.21% | 2.61% | 2.68% | 2.2%
NS(=O)(=O)c1ccc(N/N=C2\C(=O)Nc3cccc(CCc4ccncc4)c32)cc1 | 0.64% | 0.22% | 0.75% | 0.36% | 0.28% | 1.17% | 2.64% | 2.91% | -0.94% | 1.99% | 4.17% | 2.49% | 1.9% | 0.54% | 1.32% | 1.84% | -0.19% | 0.44% | 0.85% | 0.15%
OCCCNc1nccc(-c2c(-c3ccc(F)cc3)nn3cc(C(F)(F)F)ccc23)n1 | -0.96% | -0.81% | -0.18% | -0.21% | -1.07% | 5.25% | 6.5% | 7.07% | 16.9% | 2.49% | 5.25% | 1.75% | -0.99% | 1.56% | -2.79% | 8.54% | 28.7% | 1.82% | 4.37% | 0.31%
CNC(=O)c1cncc(/C=C/c2ccccc2C)c1 | 1.06% | -0.06% | 5.04% | 1.79% | 3.16% | 10% | 39.5% | 9% | 18.5% | 2.9% | 6.39% | 4.49% | 5.13% | 3.39% | 2.6% | 1.22% | 5.05% | 2.73% | 3.62% | 2.46%
O=C(Nc1n[nH]c2nnc(-c3cccnc3)cc12)C1CC1 | 28.7% | 26.8% | 69.7% | 0.13% | -0.19% | 1.74% | 5.12% | 1.86% | -1.67% | 0.25% | 1.3% | 0.18% | 1.92% | -0.11% | 0.95% | -0.76% | -2.19% | -0.63% | 0.33% | -0.76%
COc1c(C(N)=O)cc(-c2ccc(Cl)cc2)cc1-c1ccc(S(N)(=O)=O)cc1 | -0.88% | -0.2% | 0.43% | 1.35% | 2.31% | 10.7% | 16.1% | 8.28% | 6.93% | 4.69% | 3.5% | 4.67% | 5.11% | 2.57% | 2.89% | 5.95% | 12.6% | 4.33% | 6.12% | 4.61%
Cc1c2ccc(N(C)c3ccnc(Nc4cccc(S(N)(=O)=O)c4)n3)cc2nn1C | -3.16% | -1.16% | -2.47% | 1.9% | 1.08% | 4.24% | 27.6% | 3.64% | 9.51% | 4.99% | 8.43% | 3.59% | 3.32% | 1.26% | 1.14% | 3.21% | 4.51% | 1.31% | 1.52% | -0.37%
Nc1nccc(-c2c(-c3ccc(F)cc3)ncn2C2CCNCC2)n1 | 1.8% and 0.96% | 0.82% and 0.07% | 11% and 0.53% | -1.67% and 0.07% | -1.48% and 0.35% | -9% and 6.76% | -2.37% and 5.84% | -0.69% and 8.02% | 37.4% and 47.1% | -1.45% and -0.58% | -0.8% and 3.12% | -0.43% and -0.33% | -1.08% and -1.15% | -2.53% and 0.42% | -0.67% and -0.42% | 61.4% and 67% | 85% and 86.4% | -1.9% and 1.36% | 8.77% and 13.7% | -1.89% and 0.78%
COc1cccc(Nc2nccc(-c3cnn4ncccc34)n2)c1 | 2.39% | 2.39% | 17.6% | 0.42% | 3.44% | 6.56% | 20.8% | 4.86% | 13.6% | 4.06% | 22.9% | 2.07% | 12.8% | 0.21% | 0.62% | 14.9% | 48% | 2.61% | 20.5% | 4.45%
NS(=O)(=O)c1cccc(N/C=C2\C(=O)Nc3ccccc32)c1 | 0.69% | -0.71% | -2.38% | 1.17% | 1.53% | 5.29% | 10.8% | -0.72% | 11.3% | 3.79% | 14.4% | 4.45% | 4.78% | 1.7% | 1.39% | 8.16% | 21.6% | 4.71% | 10.6% | 3.71%
CNC(=O)c1sc(-n2cnc3cc(OC)c(OC)cc32)cc1OCc1ccccc1C(F)(F)F | 0.56% | -0.77% | -0.33% | 1.17% | 1.03% | 5.73% | 11.3% | 7.24% | 8.75% | 1.68% | 4.39% | 1.24% | 1.63% | 1.51% | 1.01% | 0.44% | 2.65% | 3.33% | 3.86% | 3.4%
COc1ccccc1-c1cc(/C=C2\C(=O)Nc3ncc(Br)cc32)cc(Br)c1O | -0.06% | -1.67% | -1.54% | 1.35% | 0.67% | 3.09% | 9.01% | 0.5% | 10.4% | 0.53% | 6.07% | 4.24% | 6.09% | 2.5% | 1.91% | 2.91% | 5.66% | 5.05% | 5.44% | 3.14%
c1ccc(-c2n[nH]cc2-c2ccnc(-c3ccc(OCCn4ccnc4)cc3)c2)nc1 | 0.26% | 0.51% | 0.09% | 0.48% | 1.25% | 1.64% | 6.26% | 0.8% | 10% | 0.6% | 0.29% | 1.73% | 2.8% | 2.08% | 1.93% | 3.33% | 18.1% | 0.69% | 3.14% | 0.83%

Reference: ChEMBL document CHEMBL1961873, “Compounds: GSK PKIS; Assays: Nanosyn kinase panel” (2012)
